Records with an inconclusive call do not appear. The source made the active and inactive calls. Unless noted, calls come from the whole dose curve; as a rule, active = well fitted curve in the direction sought with a large enough effect; inconclusive = small, poorly fitted or top-dose-only effect, or another doubt; inactive = no such curve, though single readings can be large; an effect the other way counts as inactive or inconclusive.
Legend:
[1] = target: Lysosomal acid glucosylceramidase (Homo sapiens) (UniProt P04062); test: Glucocerebrosidase-p2 (AID 348; in the data active = potency below about 10 µM; note: potency is the fitted concentration of half-maximal effect); conditions: purified GBA, blue fluorogenic substrate, 40 min
Procedure, shortened: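 Normal human glucocerebrosidase (0.2 nM) with blue fluorogenic substrate (80 uM final) in citrate/phosphate pH 5.9 with 10mM sodium taurocholate, 0.01% tween-20; 40 min RT, NaOH/glycine stop; fluorescence Ex 365/Em 440; AC50 from a titration from 0.6 nM upwards.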

[2] = AP1 Signaling Pathway (AID 357; active = well fitted curve in either direction with a large enough effect, not every such curve was filed as active; note: % is set by controls: 0 for no effect and ±100 for the full control effect); conditions: ME-180 AP-1-bla reporter, EGF-induced, beta-lactamase ratio, 5 h; at 7.69 µM (top of the series) unless noted
Procedure, shortened: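 ME-180 cells with beta-lactamase reporter under AP-1 response element, stimulated with EC50 EGF; compounds tested in titration series, 5 h at 37 °C. CCF4 substrate added 2.5 h at room temperature; 460/530 nm emission ratio gave %activity and AC50.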

[3] = target: Cytochrome P450 1A2 (Homo sapiens) (UniProt P05177); test: p450-cyp1a2 (AID 410; calls by dose curve; note: potency is the fitted concentration of half-maximal effect;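 for activity change, negative = inhibition: -100% = full effect of reference inhibitor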); conditions: recombinant CYP1A2, luciferin-ME demethylation, luminescence; series mostly up to 57 µM
Procedure, shortened: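 Luminescent demethylation readout: Luciferin-ME (100uM, equal to Km) turned over by 20nM CYP1A2 for 60 min at room temperature after NADPH regeneration addition, following 10 min compound preincubation. Normalization used 57 uM furafylline as full inhibition.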

[4] = NFAT Signaling Pathway (AID 444; active = well fitted curve in either direction with a large enough effect, not every such curve was filed as active;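 note: carbachol stimulus at about its EC50 of 1 µM final; % is set by controls: 0 for no effect and ±100 for the full control effect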); conditions: Jurkat NFAT-bla M1, carbachol, beta-lactamase ratio, 5 h; at 7.69 µM (top of the series) unless noted
Procedure, shortened: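 Read-out: CCF4 FRET ratio (460 nm/530 nm) after 1 h RT dye loading, used for %activity and AC50 from titration series. Cells: Jurkat NFAT-β-lactamase/M1 line, treated with compound plus 1 uM carbachol for 5 h, 37 °C.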

[5] = Stat Signaling Pathway (AID 446; active = well fitted curve in either direction with a large enough effect, not every such curve was filed as active;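 note: ME-180 cervical cancer cells given 40 pM IL-6 alongside compound; SIE-controlled beta-lactamase reporter measured as 460/530 nm FRET emission ratio; % is set by controls: 0 for no effect and ±100 for the full control effect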); conditions: ME-180 SIE beta-lactamase reporter, IL-6 stimulated, 5 h; at 7.69 µM (top of the series) unless noted
Procedure, shortened: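 Emission at 460 and 530 nm (excitation 405 nm) reports SIE-controlled beta-lactamase in ME-180 cells. Cells received compound with 40 pM IL-6 for 5 hrs at 37 C; data scaled between 300 pM IL-6 and 125 nM JAK-inhibitor controls.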

[6] = target: Glucocorticoid receptor (Homo sapiens) (UniProt P04150); test: GR-GFP Redistribution (AID 450;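 active = compounds whose dose series gives a full or clear partial fitted curve of increased nuclear translocation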; note: potency is the fitted concentration of half-maximal effect); conditions: U2OS GR-GFP nuclear translocation, laser cytometry, 2 h
[7] = target: Glucocorticoid receptor (Homo sapiens) (UniProt P04150); test: GR-EFC Redistribution (AID 451; calls by dose curve; note: potency is the fitted concentration of half-maximal effect); conditions: CHO-K1 GR-EFC translocation, beta-gal luminescence, 2 h
Procedure, shortened: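 Translocation of GR-ED fusion to nuclear EA restores b-gal, read by luminescence after 1 h room-temperature detection. Engineered CHO-K1 biosensor cells, 1,000/well, exposed 2 h at 37 C to titrations up to 46 uM final.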

[8] = target: Mitogen-activated protein kinase 10 (Mus musculus) (UniProt Q61831); test: JNK3 AlphaScreen Assay (AID 530; active = well fitted curve in either direction with a large enough effect, not every such curve was filed as active;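 note: kinase came from lysate of stimulated human HepG2 cells; signal reports phosphorylation of biotinylated GST-cJun 1-79 at Ser73 with 10 µM ATP; % is set by controls: 0 for no effect and ±100 for the full control effect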); conditions: JNK3 lysate, c-Jun phosphorylation; series mostly up to 57.1 µM
Procedure, shortened: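 qHTS titrations with 15 min compound pre-incubation before adding ATP (10 uM final). Read-out: AlphaScreen of Ser73-phosphorylated biotin-GST-cJun using HepG2 lysate JNK3 activated by IL-1β and TNFα.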

[9] = target: 3',5'-cyclic-AMP phosphodiesterase 4B (Homo sapiens) (UniProt Q07343); test: qHTS Assay for Inhibitors of PDE-IV (AID 607; active = well fitted activation curve with a large enough effect in the main read-out, with a control signal flat, not every such curve was filed as active; note: % of control where 0% means no effect); conditions: HEK293 ACTOne CNG channel cells, membrane potential fluorescence; series mostly up to 22.9 µM
Procedure, shortened: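 The readout is membrane depolarisation from a cAMP-sensing CNG channel, detected with a potential dye at ex 535/em 590. Cells were HEK293-derived (endogenous PDE-IV) at 1000 cells/well, titrated up to 22.9 uM final.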

[10] = qHTS Assay for Lipid Storage Modulators (AID 1519; calls by dose curve); conditions: Drosophila S3 cells, BODIPY lipid droplet/cell ratio, laser cytometry, cells loaded with oleic acid; for activity change, negative = inhibition: at 57.5 µM (top of the series)
Procedure, shortened: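 Cells seeded at 5,000 per well were treated with compounds over a concentration series and loaded with oleic acid (400 uM, as added). Lipid droplet fluorescence (488 nm excitation, 500-530 nm channel) was read by laser-scanning cytometry and normalized to 20 uM Triacsin C.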

[11] = target: Dual specificity protein kinase CLK4 (Homo sapiens) (UniProt Q9HAZ1); test: qHTS Assay for Inhibitors of CDC-like Kinase 4 (Kinase-Glo Assay) (AID 1770); conditions: recombinant Clk4, Kinase-Glo ATP depletion luminescence; series mostly up to 66.7 µM; note: % is set by controls: 0 for no effect and ±100 for the full control effect; nearly all actives have a fitted effect of over 65% in size
Procedure, shortened: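 Inhibition was judged from remaining ATP, measured by Ultra-Glo luciferase bioluminescence after Clk4 (25 nM) had acted on RS peptide at 1 uM ATP for 4.5 hours, room temperature.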

[12] = target: Dual specificity protein kinase CLK4 (Homo sapiens) (UniProt Q9HAZ1); test: qHTS Assay for Inhibitors of CDC-like Kinase 4 (ADP-Glo Assay) (AID 1771); conditions: recombinant CLK4, ADP-Glo luminescence; series mostly up to 80 µM; note: % is set by controls: 0 for no effect and ±100 for the full control effect; nearly all actives have a fitted effect of over 70% in size
Procedure, shortened: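 ADP production was read by ADP-Glo luminescence after residual ATP depletion, following 1 h room-temperature reaction of 25 nM Clk4, 1 uM ATP and 100 uM RS peptide with MgCl2, EGTA, DTT and Triton X-100.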

[13] = target: Dual specificity protein kinase CLK4 (Homo sapiens) (UniProt Q9HAZ1); test: qHTS Assay for Inhibitors of CDC-like Kinase 4 (ADP-FP Assay) (AID 1795); conditions: Transcreener ADP fluorescence polarization; series mostly up to 50 µM;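 note: recombinant human CLK4 phosphorylating RS repeat peptide at 1 µM ATP; % is set by controls: 0 for no effect and ±100 for the full control effect; nearly all actives have a fitted effect of over 60% in size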
Procedure, shortened: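 Inhibition of ADP formation by 6.25 nM Clk4 is measured using 1 uM ATP and 100 uM RS repeat peptide over one hour. Produced ADP displaces a fluorescent tracer from antibody, lowering polarization.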

[14] = target: Ubiquitin carboxyl-terminal hydrolase 1 (Homo sapiens) (UniProt O94782); test: Inhibitors of USP1/UAF1: Pilot qHTS (AID 504865); conditions: purified USP1/UAF1, Ub-rhodamine cleavage fluorescence; series mostly up to 54.9 µM;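 note: rhodamine fluorescence freed from ubiquitin-rhodamine substrate followed over time; top concentration of the series differs between compounds; % is set by controls: 0 for no effect and ±100 for the full control effect; nearly all actives have a fitted effect of over 35% in size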
Procedure, shortened: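 Kinetic fluorescence assay: 1nM USP1/UAF1, 15 min compound preincubation, then 150nM Ub-Rho; 480/540 nm.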

[15] = Primary qHTS for small molecule stabilizers of the endoplasmic reticulum resident proteome: Secreted ER Calcium Modulated Protein (SERCaMP) assay (AID 1508630); conditions: SH-SY5Y GLuc-SERCaMP (Gaussia luciferase released on ER calcium loss) secretion, thapsigargin, luminescence; series mostly up to 38.4 µM; note: % is set by controls: 0 for no effect and ±100 for the full control effect
Procedure, shortened: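 The SH-SY5Y reporter protocol was run at 3 concentrations up to 38.3 uM (primary) or 11 concentrations (follow-up): 16 h compound, 100 nM thapsigargin for 4 h, then extracellular luciferase luminescence.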

[16] = target: Cytochrome P450 3A4 (Homo sapiens) (UniProt P08684); test: qHTS Assay for Inhibitors and Substrates of Cytochrome P450 3A4 (AID 884); conditions: recombinant CYP3A4, Luciferin-PPXE luminescence; series mostly up to 57.1 µM; note: potency is the fitted concentration of half-maximal effect; nearly all actives have a fitted effect of over 50% in size
Procedure, shortened: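 Luminescent readout of luciferin produced by CYP3A4 (20 nM) dealkylation of Luciferin-PPXE, 25 uM (its KM). NADPH-driven reaction ran 60 min at RT after 10 min compound preincubation; data scaled to 57 uM ketoconazole as 100% inhibition.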

[17] = target: Cytochrome P450 3A4 (Homo sapiens) (UniProt P08684); test: qHTS Assay for Activators of Cytochrome P450 3A4 (AID 885); conditions: recombinant CYP3A4, Luciferin-PPXE luminescence, 60 min; series mostly up to 57.1 µM; note: nearly all actives have a fitted effect of over 65% in size
Procedure, shortened: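 Activators are scored by enhanced luminescence from CYP3A4 conversion of luciferin-PPXE (25uM, equal to KM) to luciferin, after 60 min at RT with an NADPH-regenerating system.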

[18] = qHTS Assay for Identification of Small Molecule Agonists for Hypoxia Response Element Signaling Pathway (AID 914; active = well fitted activation curve with a large enough effect in the signal ratio, with a control signal flat, not every such curve was filed as active; the % refers to the signal ratio; note: % of control where 0% means no effect); conditions: ME-180 (cervical carcinoma) HRE-bla reporter, beta-lactamase ratio, CoCl2, 17 h; activation: stronger effect = higher value
Procedure, shortened: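 HRE-bla ME-180 assay for agonist-like enhancement of an EC50 CoCl2 stimulus: 17 h at 37 degrees Celsius, CCF4 for 2.5 h, ratiometric 460/530 nm signal converted to %Activity and fitted to AC50.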

[19] = target: Cytochrome P450 2C19 (Homo sapiens) (UniProt P33261); test: qHTS Assay for Inhibitors and Substrates of Cytochrome P450 2C19 (AID 899); conditions: recombinant CYP2C19, luciferin-H EGE luminescence; series mostly up to 57.1 µM; note: potency is the fitted concentration of half-maximal effect; nearly all actives have a fitted effect of over 60% in size
Procedure, shortened: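 Reactions contain 5nM enzyme, 10uM Luciferin-H EGE (KM) and 50mM KPO4; compound preincubates 10 min at 37C, NADPH regeneration starts turnover for 60 min. Luminescence after detection reagent gives activity.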

[20] = target: Cytochrome P450 2C9 (Homo sapiens) (UniProt P11712); test: qHTS Assay for Inhibitors and Substrates of Cytochrome P450 2C9 (AID 883); conditions: recombinant CYP2C9, luciferin-H luminescence, 60 min; series mostly up to 57.1 µM; note: % is set by controls: 0 for no effect and ±100 for the full control effect; nearly all actives have a fitted effect of over 60% in size
Procedure, shortened: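 Turnover of Luciferin-H (100uM, KM) by 10nM human CYP2C9 was measured over 60 min at 37C with NADPH regeneration; inhibitors and some substrates reduce luminescence. Data normalized to sulphaphenazole 57uM.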

[21] = measured here: cell count channel max response
[22] = measured here: lipid channel max response

Sequence of 3',5'-cyclic-AMP phosphodiesterase 4B (Homo sapiens) (Q07343 whole entry, looked up): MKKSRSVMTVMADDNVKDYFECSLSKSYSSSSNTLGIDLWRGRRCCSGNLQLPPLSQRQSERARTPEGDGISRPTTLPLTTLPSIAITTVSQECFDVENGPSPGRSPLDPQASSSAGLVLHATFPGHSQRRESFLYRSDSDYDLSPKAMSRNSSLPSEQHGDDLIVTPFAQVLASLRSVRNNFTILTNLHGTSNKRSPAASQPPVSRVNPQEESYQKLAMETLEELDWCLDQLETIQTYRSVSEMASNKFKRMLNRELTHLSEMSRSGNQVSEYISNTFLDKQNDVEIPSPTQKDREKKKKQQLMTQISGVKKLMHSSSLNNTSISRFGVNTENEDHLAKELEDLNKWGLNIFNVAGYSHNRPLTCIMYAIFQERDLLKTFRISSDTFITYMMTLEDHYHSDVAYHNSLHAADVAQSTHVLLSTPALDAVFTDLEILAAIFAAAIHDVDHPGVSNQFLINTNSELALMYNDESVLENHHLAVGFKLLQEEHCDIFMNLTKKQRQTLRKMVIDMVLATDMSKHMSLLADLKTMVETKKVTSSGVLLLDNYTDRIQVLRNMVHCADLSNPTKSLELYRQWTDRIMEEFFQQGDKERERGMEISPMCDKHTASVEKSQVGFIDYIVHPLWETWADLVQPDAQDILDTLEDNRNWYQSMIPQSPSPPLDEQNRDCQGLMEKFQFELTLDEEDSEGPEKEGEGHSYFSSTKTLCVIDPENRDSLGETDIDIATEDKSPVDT
Sequence of Lysosomal acid glucosylceramidase (Homo sapiens) (P04062 whole entry, looked up): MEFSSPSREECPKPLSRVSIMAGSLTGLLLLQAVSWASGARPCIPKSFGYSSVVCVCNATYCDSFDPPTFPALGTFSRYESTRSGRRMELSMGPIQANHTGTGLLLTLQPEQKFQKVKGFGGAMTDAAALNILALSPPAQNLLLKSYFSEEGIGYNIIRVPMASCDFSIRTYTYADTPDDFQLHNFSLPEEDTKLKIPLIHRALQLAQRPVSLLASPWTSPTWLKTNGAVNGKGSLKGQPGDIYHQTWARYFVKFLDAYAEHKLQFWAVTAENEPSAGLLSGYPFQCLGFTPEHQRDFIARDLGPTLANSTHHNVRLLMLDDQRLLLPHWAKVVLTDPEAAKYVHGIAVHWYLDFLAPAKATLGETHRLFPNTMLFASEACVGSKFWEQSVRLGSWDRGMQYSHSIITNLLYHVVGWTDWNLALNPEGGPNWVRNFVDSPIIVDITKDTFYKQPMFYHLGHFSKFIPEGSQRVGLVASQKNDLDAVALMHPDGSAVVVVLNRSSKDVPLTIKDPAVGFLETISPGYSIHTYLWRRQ
Sequence of Dual specificity protein kinase CLK4 (Homo sapiens) (Q9HAZ1 whole entry, looked up): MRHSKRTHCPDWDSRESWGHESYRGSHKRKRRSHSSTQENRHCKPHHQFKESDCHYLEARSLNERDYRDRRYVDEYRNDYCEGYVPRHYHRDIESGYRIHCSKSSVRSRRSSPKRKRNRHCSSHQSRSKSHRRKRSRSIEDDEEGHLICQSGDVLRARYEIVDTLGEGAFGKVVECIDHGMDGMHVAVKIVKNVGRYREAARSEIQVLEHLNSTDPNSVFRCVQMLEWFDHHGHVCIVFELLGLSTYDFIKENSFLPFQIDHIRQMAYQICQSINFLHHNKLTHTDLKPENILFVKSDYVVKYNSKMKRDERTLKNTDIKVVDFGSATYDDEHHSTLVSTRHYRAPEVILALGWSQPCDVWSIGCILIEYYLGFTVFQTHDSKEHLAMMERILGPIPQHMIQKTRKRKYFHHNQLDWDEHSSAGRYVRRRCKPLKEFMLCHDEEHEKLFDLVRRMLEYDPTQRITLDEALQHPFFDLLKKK
Sequence of Glucocorticoid receptor (Homo sapiens) (P04150 whole entry, looked up, the tested form may be a part): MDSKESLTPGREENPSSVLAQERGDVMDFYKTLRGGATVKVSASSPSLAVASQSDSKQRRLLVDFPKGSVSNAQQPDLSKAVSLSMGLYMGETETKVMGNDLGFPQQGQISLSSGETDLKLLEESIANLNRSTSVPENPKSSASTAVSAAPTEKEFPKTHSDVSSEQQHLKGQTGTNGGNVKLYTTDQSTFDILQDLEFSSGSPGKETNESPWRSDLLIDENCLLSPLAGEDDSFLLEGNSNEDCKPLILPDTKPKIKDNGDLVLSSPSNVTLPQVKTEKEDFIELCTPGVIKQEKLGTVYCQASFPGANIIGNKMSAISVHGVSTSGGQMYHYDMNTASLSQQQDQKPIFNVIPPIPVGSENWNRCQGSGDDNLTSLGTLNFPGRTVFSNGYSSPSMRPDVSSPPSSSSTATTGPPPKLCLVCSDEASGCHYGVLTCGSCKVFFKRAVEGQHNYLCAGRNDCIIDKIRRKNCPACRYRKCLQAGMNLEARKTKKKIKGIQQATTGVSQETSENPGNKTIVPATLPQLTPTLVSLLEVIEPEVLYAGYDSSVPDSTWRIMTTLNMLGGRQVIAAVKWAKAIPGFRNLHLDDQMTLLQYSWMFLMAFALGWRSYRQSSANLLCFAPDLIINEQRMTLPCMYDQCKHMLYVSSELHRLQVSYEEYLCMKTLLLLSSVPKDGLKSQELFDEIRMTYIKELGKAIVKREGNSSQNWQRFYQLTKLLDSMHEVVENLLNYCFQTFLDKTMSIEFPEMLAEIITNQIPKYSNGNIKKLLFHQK
Sequence of Cytochrome P450 3A4 (Homo sapiens) (P08684 whole entry, looked up): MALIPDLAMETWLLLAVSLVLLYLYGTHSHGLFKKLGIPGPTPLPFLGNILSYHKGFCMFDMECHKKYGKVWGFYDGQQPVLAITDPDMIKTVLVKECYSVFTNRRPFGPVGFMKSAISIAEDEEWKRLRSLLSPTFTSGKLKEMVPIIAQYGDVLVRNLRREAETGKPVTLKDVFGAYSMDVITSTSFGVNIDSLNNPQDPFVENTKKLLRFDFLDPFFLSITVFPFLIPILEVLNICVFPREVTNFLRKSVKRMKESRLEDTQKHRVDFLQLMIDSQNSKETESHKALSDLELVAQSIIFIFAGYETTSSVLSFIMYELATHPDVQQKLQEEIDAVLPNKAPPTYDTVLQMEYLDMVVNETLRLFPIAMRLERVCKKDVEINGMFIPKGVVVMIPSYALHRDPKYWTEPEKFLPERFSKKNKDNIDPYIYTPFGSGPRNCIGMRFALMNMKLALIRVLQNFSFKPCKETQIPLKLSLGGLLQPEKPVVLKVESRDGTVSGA
Sequence of Ubiquitin carboxyl-terminal hydrolase 1 (Homo sapiens) (O94782 whole entry, looked up): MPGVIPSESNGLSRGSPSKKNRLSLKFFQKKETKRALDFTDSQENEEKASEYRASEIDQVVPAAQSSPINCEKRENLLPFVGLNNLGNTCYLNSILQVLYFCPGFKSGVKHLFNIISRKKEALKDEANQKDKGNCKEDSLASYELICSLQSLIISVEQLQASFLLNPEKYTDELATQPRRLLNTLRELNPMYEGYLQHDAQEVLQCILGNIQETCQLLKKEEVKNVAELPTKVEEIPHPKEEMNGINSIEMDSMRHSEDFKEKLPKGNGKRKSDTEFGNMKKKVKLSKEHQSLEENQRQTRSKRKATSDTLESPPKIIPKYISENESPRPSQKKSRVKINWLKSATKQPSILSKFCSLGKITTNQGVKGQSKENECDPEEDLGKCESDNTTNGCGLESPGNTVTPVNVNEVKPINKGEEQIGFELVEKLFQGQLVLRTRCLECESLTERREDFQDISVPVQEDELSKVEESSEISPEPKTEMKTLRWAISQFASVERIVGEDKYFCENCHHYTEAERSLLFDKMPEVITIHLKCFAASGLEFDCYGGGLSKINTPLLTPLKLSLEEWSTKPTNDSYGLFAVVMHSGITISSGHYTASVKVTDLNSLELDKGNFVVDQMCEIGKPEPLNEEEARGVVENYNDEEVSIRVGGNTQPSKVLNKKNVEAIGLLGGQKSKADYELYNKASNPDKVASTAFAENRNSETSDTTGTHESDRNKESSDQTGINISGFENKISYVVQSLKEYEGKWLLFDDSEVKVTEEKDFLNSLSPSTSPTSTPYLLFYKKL
Sequence of Cytochrome P450 1A2 (Homo sapiens) (P05177 whole entry, looked up): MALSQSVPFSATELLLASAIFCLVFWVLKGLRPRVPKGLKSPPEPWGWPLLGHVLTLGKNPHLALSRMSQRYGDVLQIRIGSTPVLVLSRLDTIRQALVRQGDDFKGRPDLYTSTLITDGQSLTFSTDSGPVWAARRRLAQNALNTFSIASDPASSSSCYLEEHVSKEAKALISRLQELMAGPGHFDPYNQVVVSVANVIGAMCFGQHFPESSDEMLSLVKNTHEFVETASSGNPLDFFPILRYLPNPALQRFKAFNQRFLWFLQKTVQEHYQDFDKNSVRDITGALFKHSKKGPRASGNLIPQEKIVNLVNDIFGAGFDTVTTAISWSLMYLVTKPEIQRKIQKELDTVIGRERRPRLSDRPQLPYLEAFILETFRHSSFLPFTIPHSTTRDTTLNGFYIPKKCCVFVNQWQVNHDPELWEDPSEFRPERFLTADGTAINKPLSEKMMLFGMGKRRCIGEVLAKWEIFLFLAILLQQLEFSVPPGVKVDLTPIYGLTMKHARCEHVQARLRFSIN
Sequence of Cytochrome P450 2C19 (Homo sapiens) (P33261 whole entry, looked up): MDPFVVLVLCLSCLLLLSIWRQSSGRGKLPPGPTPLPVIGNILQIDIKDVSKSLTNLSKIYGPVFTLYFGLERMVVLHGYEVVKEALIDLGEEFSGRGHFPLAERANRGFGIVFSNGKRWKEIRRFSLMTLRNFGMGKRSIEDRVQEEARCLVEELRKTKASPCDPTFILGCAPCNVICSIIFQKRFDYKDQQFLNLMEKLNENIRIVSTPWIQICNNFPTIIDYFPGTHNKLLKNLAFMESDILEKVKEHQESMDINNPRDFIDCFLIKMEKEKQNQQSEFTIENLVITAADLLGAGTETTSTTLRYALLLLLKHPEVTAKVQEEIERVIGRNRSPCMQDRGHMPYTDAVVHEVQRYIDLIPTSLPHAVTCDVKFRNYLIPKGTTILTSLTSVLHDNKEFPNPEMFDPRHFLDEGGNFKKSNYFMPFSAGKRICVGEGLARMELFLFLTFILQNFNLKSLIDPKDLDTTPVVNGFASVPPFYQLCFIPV

## Cc1noc(C)c1-c1cc(N(C)Cc2ccco2)ncn1
[1]
  Potency: > 11.4 µM (inactive)
[2]
  activity change, negative = inhibition: 1.26% (inactive)
[3]
  Potency: 3.16 µM (active)
[4]
  activity change, negative = inhibition: -16% (inactive)
[5]
  activity, negative = inhibition: 6.33% (inactive)
[6]
  Potency: > 46 µM (inactive)
[7]
  Potency: > 46 µM (inactive)
[8]
  outcome: inactive
[9]
  Potency: inactive
[10]
  activity change, negative = inhibition: 2.86% (inactive)
[10]; [21]
  max response: 13.8%
[10]; [22]
  max response: 17.9%
[11]
  Potency: inactive
[12]
  Potency: inactive
[13]
  Potency: inactive
[14]
  Potency: inactive
[15]
  Potency: inactive

## COc1ccc(Oc2ncc3nc(C)c(=O)n(C[C@H]4CCCO4)c3n2)cc1
[1]
  Potency: > 11.4 µM (inactive)
[2]
  activity change, negative = inhibition: -5.04% (inactive)
[3]
  Potency: 12.6 µM (active)
[4]
  activity change, negative = inhibition: 1.62% (inactive)
[5]
  activity, negative = inhibition: -14.8% (inactive)
[6]
  Potency: > 9.22 µM (inactive)
[7]
  Potency: > 46 µM (inactive)
[8]
  outcome: inactive
[9]
  Potency: inactive
[16]
  Potency: 3.98 µM (active)
[17]
  Potency: inactive
[18]
  activation: -5.29% (inactive)
[10]
  activity change, negative = inhibition: -2.24% (inactive)
[10]; [21]
  max response: -3.75%
[10]; [22]
  max response: -4.08%
[11]
  Potency: inactive
[12]
  Potency: inactive
[13]
  Potency: inactive
[14]
  Potency: inactive
[15]
  Potency: inactive

## Cc1noc(C)c1-c1cncnc1N(C)Cc1ccco1
[1]
  Potency: > 11.4 µM (inactive)
[2]
  activity change, negative = inhibition: 1.41% (inactive)
[3]
  Potency: inactive
[4]
  activity change, negative = inhibition: -7.22% (inactive)
[5]
  activity, negative = inhibition: -0.77% (inactive)
[6]
  Potency: > 46 µM (inactive)
[7]
  Potency: > 46 µM (inactive)
[8]
  outcome: inactive
[9]
  Potency: inactive
[16]
  Potency: 3.16 µM (active)
[17]
  Potency: inactive
[19]
  Potency: 2.51 µM (active)
[10]
  activity change, negative = inhibition: 4.24% (inactive)
[10]; [21]
  max response: 11.5%
[10]; [22]
  max response: 13.2%
[11]
  Potency: inactive
[12]
  Potency: inactive
[13]
  Potency: inactive
[14]
  Potency: inactive
[15]
  Potency: inactive

## CN(C)c1ncc2nc(-c3cc(F)cc(F)c3)c(=O)n(C[C@H]3CCCO3)c2n1
[1]
  Potency: > 11.4 µM (inactive)
[2]
  activity change, negative = inhibition: 19.6% (inactive)
[3]
  Potency: 0.0794 µM (active)
[4]
  activity change, negative = inhibition: 9.35% (inactive)
[5]
  activity, negative = inhibition: 29.3% (inactive)
[6]
  Potency: > 9.22 µM (inactive)
[7]
  Potency: > 46 µM (inactive)
[8]
  outcome: inactive
[9]
  Potency: inactive
[10]
  activity change, negative = inhibition: 7.12% (inactive)
[10]; [21]
  max response: 15.3%
[10]; [22]
  max response: 23.7%
[11]
  Potency: inactive
[12]
  Potency: inactive
[13]
  Potency: inactive
[14]
  Potency: inactive
[15]
  Potency: inactive

## CN1CCN(c2ncc3nc(-c4cc(F)cc(F)c4)c(=O)n(C)c3n2)CC1
[1]
  Potency: > 11.4 µM (inactive)
[2]
  activity change, negative = inhibition: 11.2% (inactive)
[3]
  Potency: 5.01 µM (active)
[4]
  activity change, negative = inhibition: 5.17% (inactive)
[5]
  activity, negative = inhibition: 12.7% (inactive)
[6]
  Potency: > 9.22 µM (inactive)
[7]
  Potency: > 46 µM (inactive)
[8]
  outcome: inactive
[9]
  Potency: inactive
[20]
  Potency: inactive
[10]
  activity change, negative = inhibition: 4.65% (inactive)
[10]; [21]
  max response: 14.2%
[10]; [22]
  max response: 19.8%
[11]
  Potency: inactive
[12]
  Potency: inactive
[13]
  Potency: inactive
[14]
  Potency: inactive
[15]
  Potency: inactive
